Assay results from the supplement of paper PMC11732987, “Enantioselective OTUD7B fragment discovery through chemoproteomics screening and high-throughput optimisation” (Communications Chemistry, 2025).

Key:
Assay in all cases: log2 ratio of Biotin-Ahx-Ub-VS probe labelling (fragment/DMSO); higher = less target engagement (more negative = stronger competition), active = hit call of the paper (q ≤ 0.05, log2 ratio ≤ -1)
Conditions in all cases: compound concentration: 200 uM; treatment time: 3 h
USP19 = target: T1, USP19 (UniProt O94966)
T1 sequence (whole entry): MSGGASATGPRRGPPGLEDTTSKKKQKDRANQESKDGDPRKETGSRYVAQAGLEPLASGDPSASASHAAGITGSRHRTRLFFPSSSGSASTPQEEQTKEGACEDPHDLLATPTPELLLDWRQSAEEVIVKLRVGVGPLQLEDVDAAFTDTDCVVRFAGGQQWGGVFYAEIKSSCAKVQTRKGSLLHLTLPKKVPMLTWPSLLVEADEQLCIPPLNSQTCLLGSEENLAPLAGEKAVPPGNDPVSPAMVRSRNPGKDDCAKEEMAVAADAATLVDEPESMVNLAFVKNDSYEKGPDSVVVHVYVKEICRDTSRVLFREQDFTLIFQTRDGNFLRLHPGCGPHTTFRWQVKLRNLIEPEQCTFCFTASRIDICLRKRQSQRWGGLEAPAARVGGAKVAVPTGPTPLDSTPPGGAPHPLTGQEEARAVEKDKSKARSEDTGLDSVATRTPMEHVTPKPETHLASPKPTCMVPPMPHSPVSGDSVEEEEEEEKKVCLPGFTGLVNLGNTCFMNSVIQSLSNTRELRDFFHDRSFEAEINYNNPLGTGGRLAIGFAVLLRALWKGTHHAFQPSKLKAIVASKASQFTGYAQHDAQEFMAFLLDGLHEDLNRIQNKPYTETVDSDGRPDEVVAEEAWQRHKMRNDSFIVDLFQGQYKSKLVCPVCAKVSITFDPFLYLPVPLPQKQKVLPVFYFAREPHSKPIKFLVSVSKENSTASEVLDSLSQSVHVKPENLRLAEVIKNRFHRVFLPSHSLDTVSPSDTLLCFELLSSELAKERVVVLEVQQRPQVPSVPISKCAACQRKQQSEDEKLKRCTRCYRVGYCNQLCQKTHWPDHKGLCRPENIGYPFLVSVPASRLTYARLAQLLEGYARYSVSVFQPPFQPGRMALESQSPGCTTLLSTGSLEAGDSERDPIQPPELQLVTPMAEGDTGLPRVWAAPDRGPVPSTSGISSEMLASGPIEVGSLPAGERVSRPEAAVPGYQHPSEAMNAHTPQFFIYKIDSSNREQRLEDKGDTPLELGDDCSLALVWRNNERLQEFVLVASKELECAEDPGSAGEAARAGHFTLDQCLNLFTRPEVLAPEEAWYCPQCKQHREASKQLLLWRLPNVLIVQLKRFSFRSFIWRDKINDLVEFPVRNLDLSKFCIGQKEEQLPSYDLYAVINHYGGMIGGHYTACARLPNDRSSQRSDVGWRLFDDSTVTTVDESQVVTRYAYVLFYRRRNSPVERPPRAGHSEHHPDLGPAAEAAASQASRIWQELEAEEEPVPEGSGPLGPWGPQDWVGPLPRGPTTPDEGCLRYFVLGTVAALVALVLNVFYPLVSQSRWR
Outline: (§1)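 Using Biotin-Ahx-Ub-VS at 0.5 µM final for 1 h, DUBs were labelled in HEK293T lysate (495 µg per sample) that had first been treated in triplicate with fragment at 200 µM or vehicle for 3 h. NeutrAvidin enrichment, LysC and trypsin digestion and diaPASEF LC-MS/MS followed. Spectronaut label-free quantities were global-median-normalised. Values are average log2 fragment/vehicle ratios by unpaired t-test, using proteins with ≥2 unique peptides.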

USP22 = target: T2, USP22 (UniProt Q9UPT9)
T2 sequence (whole entry): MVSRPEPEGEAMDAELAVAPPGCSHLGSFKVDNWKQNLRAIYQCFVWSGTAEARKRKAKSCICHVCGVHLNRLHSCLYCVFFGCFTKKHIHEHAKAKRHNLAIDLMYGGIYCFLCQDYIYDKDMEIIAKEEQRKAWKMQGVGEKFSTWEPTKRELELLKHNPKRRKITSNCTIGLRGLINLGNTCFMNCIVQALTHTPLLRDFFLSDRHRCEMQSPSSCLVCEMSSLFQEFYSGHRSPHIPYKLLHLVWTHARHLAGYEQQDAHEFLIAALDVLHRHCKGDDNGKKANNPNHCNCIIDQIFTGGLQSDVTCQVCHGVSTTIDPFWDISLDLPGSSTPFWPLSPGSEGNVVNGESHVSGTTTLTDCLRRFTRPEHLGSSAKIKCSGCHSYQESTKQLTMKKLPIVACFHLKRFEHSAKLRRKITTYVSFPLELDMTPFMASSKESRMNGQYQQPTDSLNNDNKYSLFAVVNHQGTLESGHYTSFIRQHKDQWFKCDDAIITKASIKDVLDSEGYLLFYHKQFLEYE
Outline: as §1

USP24 = USP24 (UniProt Q9UPU5)
Sequence of USP24 (Q9UPU5 whole entry): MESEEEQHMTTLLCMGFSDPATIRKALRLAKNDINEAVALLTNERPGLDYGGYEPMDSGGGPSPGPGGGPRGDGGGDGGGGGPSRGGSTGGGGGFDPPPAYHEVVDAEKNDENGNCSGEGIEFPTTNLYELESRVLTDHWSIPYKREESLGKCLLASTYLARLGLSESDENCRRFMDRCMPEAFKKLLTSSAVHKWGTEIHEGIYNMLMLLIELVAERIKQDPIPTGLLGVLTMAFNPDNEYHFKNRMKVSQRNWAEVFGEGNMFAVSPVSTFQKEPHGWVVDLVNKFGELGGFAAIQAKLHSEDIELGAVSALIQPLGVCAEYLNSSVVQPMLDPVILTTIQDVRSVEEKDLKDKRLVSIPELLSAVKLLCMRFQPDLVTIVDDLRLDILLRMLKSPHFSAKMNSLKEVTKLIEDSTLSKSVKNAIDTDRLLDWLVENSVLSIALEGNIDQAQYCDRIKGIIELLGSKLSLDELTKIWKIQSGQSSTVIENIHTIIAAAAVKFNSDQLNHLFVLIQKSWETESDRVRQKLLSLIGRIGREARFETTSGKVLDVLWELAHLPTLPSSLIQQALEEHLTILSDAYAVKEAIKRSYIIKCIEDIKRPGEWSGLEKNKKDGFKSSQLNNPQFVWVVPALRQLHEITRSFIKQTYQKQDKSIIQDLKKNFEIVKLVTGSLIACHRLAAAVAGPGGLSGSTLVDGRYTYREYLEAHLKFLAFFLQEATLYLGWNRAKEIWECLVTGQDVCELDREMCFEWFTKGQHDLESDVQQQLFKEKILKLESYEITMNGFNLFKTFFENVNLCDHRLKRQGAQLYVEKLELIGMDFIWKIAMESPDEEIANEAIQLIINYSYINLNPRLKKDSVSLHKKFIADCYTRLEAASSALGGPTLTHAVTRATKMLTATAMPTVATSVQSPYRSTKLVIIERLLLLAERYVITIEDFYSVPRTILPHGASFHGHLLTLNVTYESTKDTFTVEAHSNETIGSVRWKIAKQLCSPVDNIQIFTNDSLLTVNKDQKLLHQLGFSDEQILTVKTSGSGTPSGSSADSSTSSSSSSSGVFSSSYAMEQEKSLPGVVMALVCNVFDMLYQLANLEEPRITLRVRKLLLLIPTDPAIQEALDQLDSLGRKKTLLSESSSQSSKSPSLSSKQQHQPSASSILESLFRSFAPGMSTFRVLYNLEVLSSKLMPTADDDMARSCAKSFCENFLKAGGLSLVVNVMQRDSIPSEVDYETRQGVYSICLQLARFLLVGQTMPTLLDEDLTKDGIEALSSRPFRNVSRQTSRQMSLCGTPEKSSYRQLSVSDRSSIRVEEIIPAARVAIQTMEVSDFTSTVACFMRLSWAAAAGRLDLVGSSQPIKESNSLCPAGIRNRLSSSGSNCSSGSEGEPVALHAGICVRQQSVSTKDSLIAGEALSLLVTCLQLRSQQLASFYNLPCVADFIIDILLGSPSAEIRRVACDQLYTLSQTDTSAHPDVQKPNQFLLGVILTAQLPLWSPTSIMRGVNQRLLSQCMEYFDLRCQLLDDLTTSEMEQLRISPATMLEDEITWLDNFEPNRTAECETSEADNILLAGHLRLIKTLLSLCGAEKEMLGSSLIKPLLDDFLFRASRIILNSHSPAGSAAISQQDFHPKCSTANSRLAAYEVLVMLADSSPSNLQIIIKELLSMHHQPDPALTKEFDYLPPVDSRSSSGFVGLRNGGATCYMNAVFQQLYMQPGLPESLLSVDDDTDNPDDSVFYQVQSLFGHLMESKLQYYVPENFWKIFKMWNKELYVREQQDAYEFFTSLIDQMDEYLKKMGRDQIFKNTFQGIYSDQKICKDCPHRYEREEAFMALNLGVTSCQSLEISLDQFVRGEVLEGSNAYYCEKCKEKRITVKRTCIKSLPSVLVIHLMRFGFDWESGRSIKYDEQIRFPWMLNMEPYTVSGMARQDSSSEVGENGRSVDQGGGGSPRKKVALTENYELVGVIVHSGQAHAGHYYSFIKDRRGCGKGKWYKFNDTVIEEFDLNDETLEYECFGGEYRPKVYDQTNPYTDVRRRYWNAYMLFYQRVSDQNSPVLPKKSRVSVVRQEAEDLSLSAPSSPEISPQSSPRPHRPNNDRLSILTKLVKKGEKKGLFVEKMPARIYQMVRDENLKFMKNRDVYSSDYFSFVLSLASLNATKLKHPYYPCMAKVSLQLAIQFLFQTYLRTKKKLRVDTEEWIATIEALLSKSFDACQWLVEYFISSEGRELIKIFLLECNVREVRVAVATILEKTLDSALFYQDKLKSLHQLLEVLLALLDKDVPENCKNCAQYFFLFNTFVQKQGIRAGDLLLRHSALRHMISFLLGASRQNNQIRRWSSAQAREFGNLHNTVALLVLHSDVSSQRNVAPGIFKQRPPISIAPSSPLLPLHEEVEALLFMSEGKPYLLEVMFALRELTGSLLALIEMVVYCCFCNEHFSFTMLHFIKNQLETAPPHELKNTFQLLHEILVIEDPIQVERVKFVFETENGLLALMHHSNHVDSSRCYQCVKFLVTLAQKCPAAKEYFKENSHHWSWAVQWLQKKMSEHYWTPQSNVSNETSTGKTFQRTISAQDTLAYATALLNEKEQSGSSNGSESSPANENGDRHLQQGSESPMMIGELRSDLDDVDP
Outline: as §1

USP25 = target: T3, USP25 (UniProt Q9UHP3)
T3 sequence (whole entry): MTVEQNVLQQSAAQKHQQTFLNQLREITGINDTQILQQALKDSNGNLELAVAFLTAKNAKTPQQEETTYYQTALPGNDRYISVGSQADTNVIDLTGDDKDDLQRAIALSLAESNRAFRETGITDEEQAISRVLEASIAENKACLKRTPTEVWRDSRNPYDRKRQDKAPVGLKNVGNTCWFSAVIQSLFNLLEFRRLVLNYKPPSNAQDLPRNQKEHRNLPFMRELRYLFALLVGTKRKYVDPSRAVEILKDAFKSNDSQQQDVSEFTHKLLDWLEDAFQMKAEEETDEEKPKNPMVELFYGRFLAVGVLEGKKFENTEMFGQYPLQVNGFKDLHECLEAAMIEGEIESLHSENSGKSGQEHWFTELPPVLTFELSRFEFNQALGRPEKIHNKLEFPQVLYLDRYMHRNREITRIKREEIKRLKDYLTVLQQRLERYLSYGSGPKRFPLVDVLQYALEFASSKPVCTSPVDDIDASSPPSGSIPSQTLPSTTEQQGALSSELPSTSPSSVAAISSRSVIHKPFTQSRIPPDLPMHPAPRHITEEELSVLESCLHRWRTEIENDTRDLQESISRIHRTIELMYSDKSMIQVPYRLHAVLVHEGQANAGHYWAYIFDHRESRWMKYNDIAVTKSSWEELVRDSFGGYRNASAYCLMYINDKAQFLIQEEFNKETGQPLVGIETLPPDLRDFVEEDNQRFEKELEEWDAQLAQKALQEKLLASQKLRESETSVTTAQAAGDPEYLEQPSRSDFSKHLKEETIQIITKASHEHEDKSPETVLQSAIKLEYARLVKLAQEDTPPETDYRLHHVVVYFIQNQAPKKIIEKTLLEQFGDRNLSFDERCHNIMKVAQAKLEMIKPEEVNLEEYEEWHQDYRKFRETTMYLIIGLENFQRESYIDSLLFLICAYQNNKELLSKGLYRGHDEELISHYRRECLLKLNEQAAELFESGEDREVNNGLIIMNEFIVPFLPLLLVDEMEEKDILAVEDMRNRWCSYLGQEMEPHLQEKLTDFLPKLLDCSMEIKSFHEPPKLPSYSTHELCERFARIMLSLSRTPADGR
Outline: as §1

USP28 = target: T4, USP28 (UniProt Q96RU2)
T4 sequence (whole entry): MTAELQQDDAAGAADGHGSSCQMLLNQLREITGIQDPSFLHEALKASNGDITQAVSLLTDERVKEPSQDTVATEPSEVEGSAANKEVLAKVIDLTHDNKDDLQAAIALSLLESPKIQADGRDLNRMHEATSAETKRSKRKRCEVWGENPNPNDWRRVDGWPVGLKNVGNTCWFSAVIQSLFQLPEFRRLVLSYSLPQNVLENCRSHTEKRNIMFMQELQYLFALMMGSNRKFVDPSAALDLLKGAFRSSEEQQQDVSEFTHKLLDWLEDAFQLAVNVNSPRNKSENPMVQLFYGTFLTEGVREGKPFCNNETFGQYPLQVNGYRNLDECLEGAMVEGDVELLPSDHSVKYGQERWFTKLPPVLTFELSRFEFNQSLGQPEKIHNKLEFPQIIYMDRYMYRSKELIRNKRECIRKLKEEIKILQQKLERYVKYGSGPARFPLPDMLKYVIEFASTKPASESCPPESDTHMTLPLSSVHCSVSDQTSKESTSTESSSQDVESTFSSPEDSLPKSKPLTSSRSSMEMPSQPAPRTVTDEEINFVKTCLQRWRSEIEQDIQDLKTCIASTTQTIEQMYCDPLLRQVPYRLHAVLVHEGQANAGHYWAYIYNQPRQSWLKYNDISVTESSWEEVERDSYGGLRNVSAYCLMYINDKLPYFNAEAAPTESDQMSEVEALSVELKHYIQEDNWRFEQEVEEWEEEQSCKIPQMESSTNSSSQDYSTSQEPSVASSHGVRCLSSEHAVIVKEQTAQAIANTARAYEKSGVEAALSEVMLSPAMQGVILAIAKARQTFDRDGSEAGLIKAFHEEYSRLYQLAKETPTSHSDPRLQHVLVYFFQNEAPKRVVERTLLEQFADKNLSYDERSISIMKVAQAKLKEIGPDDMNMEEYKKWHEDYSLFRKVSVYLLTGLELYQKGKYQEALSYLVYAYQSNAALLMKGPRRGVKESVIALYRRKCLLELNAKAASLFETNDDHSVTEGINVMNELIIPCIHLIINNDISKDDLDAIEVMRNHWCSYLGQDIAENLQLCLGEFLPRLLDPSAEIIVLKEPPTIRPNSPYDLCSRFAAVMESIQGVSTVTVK
Outline: as §1

Measured: log2 ratio of Biotin-Ahx-Ub-VS probe labelling

Cl.Cn1nc2c(c1CNC(=O)CCl)CCCC2
inactive: USP19 0.00104 | USP22 -0.0746 | USP24 -0.0442 | USP25 -0.147 | USP28 -0.325
